The results in this text go back to PubChem BioAssay.

Experiment [1] is described as follows: compounds binding Alexa647 anti-His antibody – biochemical, small-molecule microarray, 635 nm fluorescence, artefact control for SMM control protein annotation, primary screen (AID 1128).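 Also: score merges feature fluorescence with signal-to-noise for each printed compound spot.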 The note with it: higher = more signal.
Experiment [2] deals with Human papillomavirus type 1a E7 protein (residues 1-88). Nature of the experiment: HPV1a E7 small-molecule binders, primary screen, biochemical, small-molecule microarray, residues 1-88, 635 nm (AID 1129). The note with it: small-molecule microarray binding, fluorescence 635 nm; higher = more signal.
Experiment [3] concerns the target Focal adhesion kinase 1 (Homo sapiens) (UniProt Q05397). Nature of the experiment: PTK2 protein binding on printed compound slides – biochemical, small-molecule microarray, 635/667 nm fluorescence, BSA, DTT, primary screen (AID 1130).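 Also: composite of spot emission at 667 nm and signal to noise over triplicate slides.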 The settings on record: 635 nm fluorescence, higher = more signal.
The subject of experiment [4] is Fibrinogen (Alexa647-labelled). As to the kind of experiment: Alexa647-fibrinogen binding to printed small molecules – biochemical, small-molecule microarray, 635/667 nm fluorescence, artefact control for SMM control-protein annotation, profiling panel (AID 1131).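 Also: z-score merges 667 nm fluorescence with per-spot signal-to-noise over triplicate slides.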 The settings on record: fibrinogen-A647 binding fluorescence, higher = more signal.
In experiment [5] the target is Follistatin (Homo sapiens) (UniProt P19883). Nature of the experiment: FST protein binding to printed compounds – biochemical, small-molecule microarray, 635/667 nm fluorescence, primary screen (AID 1132). The note with it: 635 nm fluorescence, higher = more signal.
Experiment [6] concerns the target Fibroblast growth factor 2 (Homo sapiens) (UniProt P09038). Nature of the experiment: basic fibroblast growth factor binding to printed compounds – biochemical, small-molecule microarray, 635/667 nm fluorescence, primary screen (AID 1133). The settings on record: FGF2, fluorescence 635/667, higher = more signal.
The nature of experiment [7]: JC-1 mitochondrial potential readout, lung cancer cells – cell-based, A549, JC-1 fluorescence, basal, 24 h, 100 nL, profiling panel (AID 1138).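 Also: A549 lung adenocarcinoma cells under basal conditions with no added stimulus; test concentration not given here.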 The note with it: higher = more signal.
In a further experiment the test system is Lefty1. Nature of the experiment: Lefty1 protein binding to printed compounds – biochemical, small-molecule microarray, 635/667 nm fluorescence, primary screen (AID 1139). The note with it: fluorescence 635/667, higher = more signal.
Experiment [8] deals with wheat germ agglutinin (Triticum aestivum), Alexa647-labelled. As to the kind of experiment: Alexa647-WGA lectin binding to printed small molecules – biochemical, small-molecule microarray, 635/667 nm fluorescence, artefact control for SMM control-protein annotation, profiling panel (AID 1140).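 Also: score merges 667 nm feature emission with signal to noise over triplicate slides.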 The note with it: WGA-A647 binding, 635 nm fluorescence, higher = more signal.
The target in experiment [9] is Luciferin 4-monooxygenase (Photinus pyralis) (UniProt P08659). Nature of the experiment: inhibition of purified Photinus pyralis luciferase – biochemical, luminescence, purified enzyme, 2006 set, primary screen (AID 1141).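 Also: cell-free assay with purified firefly luciferase at 100 ng per well in PBS; test concentration not given here.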 The settings on record: purified firefly luciferase, SteadyGlo luminescence, 30 min; higher = more signal, called active from +8 up or from −8 down.

The test system of experiment [10] is Wnt5a (protein binding on small-molecule microarray). Nature of the experiment: small molecules binding Wnt5a protein – biophysical, small-molecule microarray, 635/667 nm fluorescence, primary screen (AID 1142).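 Also: fluorescence read at 667 nm with signal to noise per printed feature.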 The note with it: 635 nm fluorescence, higher = more signal.
Experiment [11] can be described thus: ATP-based viability of Huh7 replicon cells – cell-based, CellTiter-Glo luminescence, basal, 48 h, cytotoxicity control for HCV replication inhibitor project, primary screen (AID 1143).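 Also: Huh7 hepatoma cells carrying a hepatitis C replication reporter with no stimulus; test concentration not given here.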 The note with it: higher = more signal, called active from +8 up or from −8 down.
The nature of experiment [12]: Pseudomonas biofilm growth suppression – PAO1 strain, BacTiter-Glo luminescence, LB-PBS, primary screen (AID 1144). The note with it: P. aeruginosa PAO1 biofilm, 12 h, higher = more signal.
Experiment [13] can be described thus: basal CRE-LacZ reporter activity in PC12 – cell-based, unstimulated, primary screen (AID 1145). The settings on record: no forskolin, luminescence, 4.5 h, higher = more signal, called active from +8 up or from −8 down.
Experiment [14] is described as follows: forskolin-driven CRE-LacZ activity in PC12 – cell-based, CRE-LacZ reporter, forskolin-stimulated, primary screen (AID 1146).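 Also: PC12 cells with 6xCRE LacZ reporter stimulated by forskolin 10 µM; beta-galactosidase reporter signal reflecting CREB driven transcription.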 The note with it: luminescence, 4.5 h, higher = more signal, called active from +8 up or from −8 down.
Experiment [15] concerns the target Streptavidin (Streptomyces avidinii) (UniProt P22629). Nature of the experiment: compounds binding control protein streptavidin – biophysical, small-molecule microarray, 635/667 nm fluorescence, artefact control for SMM compound annotation, primary screen (AID 1147).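 Also: signal reflects streptavidin binding to arrayed compounds as a control protein.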 The note with it: higher = more signal.
Experiment [16] can be described thus: probe aInhba binding on compound microarray – biochemical, small-molecule microarray, 635/667 nm fluorescence, primary screen (AID 1148).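 Also: score merges 667nm spot fluorescence with signal-to-noise for antibody binding to printed compounds.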 The settings on record: higher = more signal.
Experiment [17] deals with Torsin-1A (Homo sapiens) (UniProt O14656). Nature of the experiment: TOR1A wild-type binding on microarray – cell lysate, small-molecule microarray, lysate, 635/667 nm, primary screen (AID 1149). The note with it: COS7 hTOR1A-WT lysate, 635 nm fluorescence, higher = more signal.
Experiment [18] has the same target. As to the kind of experiment: torsin A mutant lysate binding on microarrays – cell lysate, small-molecule microarray, COS7 lysate, 635/667 nm fluorescence, primary screen (AID 1150).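 Also: score pools 667 nm emission and signal to noise measuring lysate protein binding.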 The settings on record: COS7 hTOR1A mutant lysate, 635 nm fluorescence, higher = more signal.
In experiment [19] the test system is Sonic hedgehog protein (Shh). Nature of the experiment: Sonic hedgehog microarray binding compounds – biochemical, small-molecule microarray, 635/667 nm fluorescence, primary screen (AID 1151).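 Also: Shh protein binding to compounds spotted on small-molecule microarray slides; score combines spot fluorescence intensity with signal-to-noise across triplicate slides.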 The settings on record: 635 nm fluorescence, higher = more signal.

Structures are written as SMILES. Active and inactive are the calls of the source. Unless noted, no rule for the calls is given here.

Sequence of Luciferin 4-monooxygenase (Photinus pyralis) (P08659 whole entry, looked up): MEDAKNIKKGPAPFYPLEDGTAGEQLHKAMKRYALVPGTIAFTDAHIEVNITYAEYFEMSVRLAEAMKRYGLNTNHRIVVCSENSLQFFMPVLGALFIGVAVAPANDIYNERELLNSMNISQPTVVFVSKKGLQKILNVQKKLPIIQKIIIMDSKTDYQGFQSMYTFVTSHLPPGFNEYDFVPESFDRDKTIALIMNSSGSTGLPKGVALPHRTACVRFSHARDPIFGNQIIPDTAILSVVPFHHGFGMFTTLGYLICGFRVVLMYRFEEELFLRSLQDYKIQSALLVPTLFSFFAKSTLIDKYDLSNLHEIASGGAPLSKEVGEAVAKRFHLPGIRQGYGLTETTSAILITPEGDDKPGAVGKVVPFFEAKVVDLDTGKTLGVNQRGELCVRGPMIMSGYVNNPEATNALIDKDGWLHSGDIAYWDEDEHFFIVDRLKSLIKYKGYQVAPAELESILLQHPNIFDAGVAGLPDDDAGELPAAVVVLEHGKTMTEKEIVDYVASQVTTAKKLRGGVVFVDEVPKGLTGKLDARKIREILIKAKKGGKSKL
Sequence of Torsin-1A (Homo sapiens) (O14656 whole entry, looked up): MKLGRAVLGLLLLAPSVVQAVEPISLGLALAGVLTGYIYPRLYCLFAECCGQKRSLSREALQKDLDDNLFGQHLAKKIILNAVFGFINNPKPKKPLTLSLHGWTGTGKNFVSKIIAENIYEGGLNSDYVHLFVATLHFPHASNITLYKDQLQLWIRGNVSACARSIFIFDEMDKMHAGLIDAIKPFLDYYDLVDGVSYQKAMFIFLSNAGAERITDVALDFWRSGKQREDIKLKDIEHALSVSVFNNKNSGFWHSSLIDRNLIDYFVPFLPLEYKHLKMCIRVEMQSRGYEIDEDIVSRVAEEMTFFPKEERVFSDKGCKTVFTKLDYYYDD
Sequence of Follistatin (Homo sapiens) (P19883 whole entry, looked up): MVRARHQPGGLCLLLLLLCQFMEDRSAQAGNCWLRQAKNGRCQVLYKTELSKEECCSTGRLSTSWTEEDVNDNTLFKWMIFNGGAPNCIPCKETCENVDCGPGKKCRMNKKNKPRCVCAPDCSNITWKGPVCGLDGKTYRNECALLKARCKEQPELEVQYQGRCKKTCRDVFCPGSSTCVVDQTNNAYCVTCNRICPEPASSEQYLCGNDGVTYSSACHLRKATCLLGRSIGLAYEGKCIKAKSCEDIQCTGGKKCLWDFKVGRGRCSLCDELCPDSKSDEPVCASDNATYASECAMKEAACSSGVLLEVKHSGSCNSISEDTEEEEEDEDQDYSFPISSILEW
Sequence of Fibroblast growth factor 2 (Homo sapiens) (P09038 whole entry, looked up): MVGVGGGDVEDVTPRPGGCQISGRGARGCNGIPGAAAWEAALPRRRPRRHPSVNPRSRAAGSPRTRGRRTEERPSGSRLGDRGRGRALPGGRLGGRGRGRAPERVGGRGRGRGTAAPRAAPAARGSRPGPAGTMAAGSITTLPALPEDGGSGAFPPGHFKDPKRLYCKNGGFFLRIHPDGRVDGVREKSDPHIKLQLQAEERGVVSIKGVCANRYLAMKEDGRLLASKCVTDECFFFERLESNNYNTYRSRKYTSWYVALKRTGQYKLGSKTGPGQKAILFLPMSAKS
Sequence of Focal adhesion kinase 1 (Homo sapiens) (Q05397 whole entry, looked up): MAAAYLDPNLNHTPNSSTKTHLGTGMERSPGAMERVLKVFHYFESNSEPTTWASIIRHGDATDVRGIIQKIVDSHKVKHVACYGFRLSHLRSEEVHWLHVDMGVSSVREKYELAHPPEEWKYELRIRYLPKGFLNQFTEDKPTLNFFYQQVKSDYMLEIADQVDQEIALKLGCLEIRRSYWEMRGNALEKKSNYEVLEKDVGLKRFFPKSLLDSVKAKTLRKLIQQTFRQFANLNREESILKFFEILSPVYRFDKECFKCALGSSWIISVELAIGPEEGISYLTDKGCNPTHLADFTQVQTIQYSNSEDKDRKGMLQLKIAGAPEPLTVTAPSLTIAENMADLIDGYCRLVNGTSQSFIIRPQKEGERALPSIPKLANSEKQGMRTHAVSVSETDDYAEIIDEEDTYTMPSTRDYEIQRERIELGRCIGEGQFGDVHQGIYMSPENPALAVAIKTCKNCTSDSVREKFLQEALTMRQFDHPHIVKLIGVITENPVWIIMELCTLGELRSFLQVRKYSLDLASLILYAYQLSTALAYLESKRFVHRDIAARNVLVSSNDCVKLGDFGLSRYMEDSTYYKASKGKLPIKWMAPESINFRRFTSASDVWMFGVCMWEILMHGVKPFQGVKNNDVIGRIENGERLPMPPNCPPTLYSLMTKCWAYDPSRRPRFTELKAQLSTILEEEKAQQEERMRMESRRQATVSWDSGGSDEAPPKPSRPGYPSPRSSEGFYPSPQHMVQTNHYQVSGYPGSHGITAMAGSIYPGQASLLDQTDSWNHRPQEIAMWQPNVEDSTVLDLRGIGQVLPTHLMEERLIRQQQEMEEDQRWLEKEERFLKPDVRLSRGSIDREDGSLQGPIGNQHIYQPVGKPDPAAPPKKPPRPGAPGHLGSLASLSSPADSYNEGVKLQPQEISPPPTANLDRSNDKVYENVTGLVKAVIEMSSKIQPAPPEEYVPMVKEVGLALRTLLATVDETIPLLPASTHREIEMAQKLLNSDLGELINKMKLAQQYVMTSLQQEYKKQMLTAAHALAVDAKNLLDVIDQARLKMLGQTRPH
Sequence of Streptavidin (Streptomyces avidinii) (P22629 whole entry, looked up): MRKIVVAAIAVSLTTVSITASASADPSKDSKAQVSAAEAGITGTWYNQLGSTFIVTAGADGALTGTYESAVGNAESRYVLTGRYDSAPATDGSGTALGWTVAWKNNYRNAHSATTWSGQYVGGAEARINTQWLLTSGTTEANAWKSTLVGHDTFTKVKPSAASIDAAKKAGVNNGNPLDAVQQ

Consider `CCCNC(=O)[C@@]1(c2ccc([N+](=O)[O-])cc2)CC(=O)N(C2CCCCC2)[C@@H]1c1ccc(CO)cc1I`, for which the composite z-score was determined as 2.18 in [1]; 0.949 in experiment [2]; 0.178 in experiment [3]; 0.34 in experiment [4]; 1.21 in experiment [5]; 1.52 in experiment [6]. Also, the composite z-score in the experiment with Lefty1 worked out at 1.01; in experiment [8] it was 1.1; in experiment [10], 1.01; in [15], 0.277; in [16], 0.306; with Torsin-1A (Homo sapiens) [17], 0.224. Besides, the composite z-score in the experiment with Torsin-1A (Homo sapiens) [18] turned out to be 0.451; in experiment [19], 1.85. Also, the z-score was 1.4 in experiment [7]; -0.424 (inactive) in experiment [9]; -4.24 (inactive) in [11]; -0.326 (inactive) in experiment [12]; -0.682 (inactive) in experiment [13]; 1.18 (inactive) in [14].

In the case of `COc1ccc([Si](C)(C)[C@@H]2[C@@H](CCn3cc([C@H](O)c4ccccc4)nn3)O[C@]3(C(=O)N(Cc4ccc(N5CCOC5=O)cc4)c4ccccc43)[C@H]2C)cc1`, the composite z-score in experiment [1] is 0.551; in experiment [2], 1.06; in experiment [3], -0.0646; in [4] it was 0.851; in experiment [5], 1.07; in [6] it was 1.04. The composite z-score in the experiment with Lefty1 is 1.14; in [8], 0.616; in experiment [10] it was 0.127; in experiment [15] it was 0.204; in experiment [16], -0.128; with Torsin-1A (Homo sapiens) [17], 1.15. The composite z-score was 1.14 in the experiment with Torsin-1A (Homo sapiens) [18] and 1.85 in experiment [19]. Also, the z-score in experiment [7] was 0.708; in [9] it was 0.82 (inactive); in experiment [11], -3.81 (inactive); in [12], -0.41 (inactive); in experiment [13], -0.0533 (inactive); in experiment [14] it was -0.0224 (inactive).

As to `O=C1OCC=C[C@H]2OC34C=CCN(c5ccc(Cl)cc5)C(=O)[C@H]3N(CCCCCO)C(=O)[C@@H]4[C@@H]12` (stereo not given in full), the composite z-score is 3.93 in experiment [1]; -0.434 in [2]; 0.0336 in experiment [3]; -0.825 in experiment [4]; -1.03 in [5]; -0.994 in experiment [6]. Further, the composite z-score in the experiment on Lefty1 is -1.52; in experiment [8], -0.519; in [10], -0.391; in experiment [15], -1.18; in [16], -0.128; in the experiment with Torsin-1A (Homo sapiens) [17] it was 0.172. Moreover, the composite z-score in the experiment with Torsin-1A (Homo sapiens) [18] was 2.22; in [19], -0.695. Also, the z-score is 0.731 in experiment [7]; -0.232 (inactive) in experiment [9]; -0.116 (inactive) in experiment [11]; 1.73 (inactive) in [12]; 0.183 (inactive) in experiment [13]; 0.168 (inactive) in experiment [14].

Turning to `C=CCC(OC(C)=O)[C@@H]1[C@@H](N(Cc2cc3ccccc3o2)C(=O)Cc2ccc(F)cc2)c2cc(OCCCO)ccc2N1C(=O)c1ccc2ccccc2n1` (stereo not given in full), the composite z-score in experiment [1] was 0.055; in experiment [2], -0.694; in experiment [3], 0.0919; in experiment [4] it was 0.271; in experiment [5], 0.147; in [6], -0.0144. In addition, the composite z-score is -0.189 with Lefty1; 0.0937 in experiment [8]; 0.705 in [10]; 0.0443 in experiment [15]; -0.142 in [16]; -0.398 in the experiment with Torsin-1A (Homo sapiens) [17]. The results for the composite z-score (with Torsin-1A (Homo sapiens) [18]; in experiment [19]) were -0.226 and 0.0974, respectively. The z-score in experiment [7] is 0.728; in [9] it was -0.997 (inactive); in [11], 0.252 (inactive); in experiment [12], -0.398 (inactive); in experiment [13], 3.16 (inactive); in experiment [14], 0.0063 (inactive).

In the case of `CC[C@@H]1[C@H]2C3C(=O)N(CC)C(=O)C3CC(=O)[C@H]2[C@H](c2ccc(C)cc2)N1S(=O)(=O)c1ccc(C)cc1` (stereo not given in full), the composite z-score in experiment [1] amounted to 0.733; in [2], 1.1; in experiment [3], 0.213; in experiment [4], 0.142; in experiment [5], 0.532; in [6] it was 0.087. Moreover, the composite z-score with Lefty1 was 0.201; in [8] it was 0.676; in experiment [10], 0.163; in experiment [15], 1.4; in experiment [16] it was -0.0986; with Torsin-1A (Homo sapiens) [17], -0.343. The values for the composite z-score (with Torsin-1A (Homo sapiens) [18]; in experiment [19]) were 0.112 and 0.514, respectively. For the same compound, the z-score was 1.18 in experiment [7]; 0.497 (inactive) in experiment [9]; -2.9 (inactive) in experiment [11]; 0.394 (inactive) in experiment [12]; -0.77 (inactive) in experiment [13]; -0.878 (inactive) in experiment [14].
